# In PubChem BioAssay (NCATS):
# “And” between values parts separate entries of the source, which are not always exact repeats. Equal values may be shown once. A number with no mark means an inactive call. Records with an inconclusive call do not appear. Where a call stands in place of a potency, no number is given. The source made the active and inactive calls. Unless noted, calls follow the shape of the dose curve; as a rule, active = well fitted curve in the direction sought with a large enough effect; inconclusive = small, poorly fitted or top-dose-only effect, or another doubt; inactive = no such curve, though single readings can be large; an effect the other way counts as inactive or inconclusive.
# Columns and labels:
# [1] = Cell Viability - Jurkat (AID 426;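 active = dose-dependent loss of cell ATP signal giving a full or clear fitted curve, ranked by lower potency value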; also: potency is read from the fitted curve at half-maximal effect); conditions: qHTS
# In short: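 Jurkat (clone E6-1, human T-cell leukemia) cells, 5000/well in complete medium, were exposed to compound for 40 hr at 37 °C. Viability was read as intracellular ATP by CellTiter-Glo luminescence; AC50 came from Hill fits of concentration-response data.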
# [2] = Cell Viability - Mesenchymal (AID 546); conditions: mesenchymal cells viability, qHTS; series mostly up to 91.7 µM;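 also: cells exposed to compound for 40 hours before reading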
# In short: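 Normal human renal glomerulus-derived kidney mesenchymal cells, 1000 per well in complete medium, were treated with compounds for 40 hr at 37 °C. Viability was read as intracellular ATP by CellTiter-Glo luminescence; AC50 values came from Hill-equation fits of qHTS concentration-response data.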
# [3] = Cellular Toxicity (caspase-3) MRC-5 (AID 659); conditions: MRC-5 cells, luminescence, normalized: DMSO 0%, 10 µM staurosporine 100%; series mostly up to 91.7 µM
# In short: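 Luminescence from caspase-cleaved aminoluciferin substrate (Caspase-Glo 3/7, 1 hr RT) reports caspase 3/7 activity in MRC-5 lung fibroblasts after 16 hr compound exposure. Normalized to DMSO basal and 10 uM staurosporine as 100%; AC50 from Hill fits.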
# [4] = Cellular Toxicity (caspase-3) NIH 3T3 (AID 666); conditions: NIH 3T3 caspase-3 activation, apoptosis/toxicity; series mostly up to 92.2 µM;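 also: caspase signal read after 16 h compound exposure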; also: potency is read from the fitted curve at half-maximal effect
# In short: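 Mouse NIH 3T3 fibroblasts (1000 cells/well) were treated with compound for 16 hr at 37°C in complete medium; caspase-3/7 activity was read by Caspase-Glo luminescence. Normalized to DMSO and 100 uM tamoxifen; AC50 from Hill fits.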
# [5] = MultiTox-Fluor Cytotoxicity Assay - LYMP1-001 - Dead Cells (AID 946); conditions: LYMP1-001 lymphoblastoid cells, dead-cell protease fluorescence; series mostly up to 92.2 µM
# In short: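 AC50 from Hill fit of concentration-response; data normalized to DMSO (basal) and 15 uM tetraoctylammonium bromide (100%). LYMP1-001 lymphoblastoid cells, 2500/well, 16 hr compound at 37 C; dead-cell protease fluorescence, Ex/Em 485/520.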
# [6] = MultiTox-Fluor Cytotoxicity Assay - LYMP1-002 - Live Cells (AID 955); conditions: LYMP1-002 lymphoblastoid live-cell protease fluorescence viability; series mostly up to 46.1 µM
# In short: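 Human lymphoblastoid LYMP1-002 cells, 2500/well in complete medium, rested 5 hr at 37 C, then exposed to compounds for 16 hr at 37 C. Live-cell protease cleavage of GF-AFC read by fluorescence (Ex/Em 405/510) after 60 min at room temperature; AC50 from Hill fits.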
# [7] = Cell Viability - LYMP1-003 - Assay at 24 hr (AID 963); conditions: LYMP1-003 lymphoblastoid cell viability; series mostly up to 92.2 µM
# In short: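 Human lymphoblastoid LYMP1-003 cells (2500/well) were rested 5 hr at 37 C, then exposed to compounds in complete medium for 24 hr at 37 C. Cellular ATP was quantified by CellTiter-Glo luminescence, and AC50 values came from Hill fits of concentration-response data.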
# [8] = Cell Viability - LYMP2-015 (AID 971); conditions: LYMP2-015 lymphoblastoid cell viability; series mostly up to 92.2 µM; also: nearly all actives have a fitted effect of over 55% in size; also: potency is read from the fitted curve at half-maximal effect
# In short: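 Human lymphoblastoid cells (2500/well) in complete medium were preincubated 5 hr at 37 C, then compound-treated 24 hr at 37 C. Intracellular ATP was read by CellTiter-Glo luminescence after 30 min at room temperature; AC50 came from Hill-equation concentration-response fits.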
# [9] = Cell Viability - LYMP2-016 (AID 984); conditions: LYMP2-016 lymphoblastoid cell viability, qHTS; series mostly up to 92.2 µM; also: nearly all actives have a fitted effect of over 55% in size; also: potency is read from the fitted curve at half-maximal effect
# In short: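 Cells were seeded at 2500 per well and rested 5 hr before a 24 hr compound exposure at 37 C. Viability was then gauged as cellular ATP by luciferase luminescence, with AC50 values fitted to the Hill equation.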
# [10] = Cell Viability - LYMP2-024 (AID 988); conditions: LYMP2-024 lymphoblastoid cell viability; series mostly up to 92.2 µM; also: nearly all actives have a fitted effect of over 60% in size; also: potency is read from the fitted curve at half-maximal effect
# In short: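 Human lymphoblastoid cells (2500/well) in complete medium were preincubated 5 hr at 37 C, then exposed to compounds for 24 hr at 37 C. Intracellular ATP was read by CellTiter-Glo luminescence; AC50 from Hill-equation fits of concentration-response data.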
# [11] = biological target: Vitamin D3 receptor (Homo sapiens) (UniProt P11473); test: qHTS assay for small molecule agonists of vitamin D receptor signaling (AID 588543; calls by dose curve); conditions: HEK293T VDR-UAS-bla, beta-lactamase ratio, 16 h; series mostly up to 76.8 µM
# Chain of Vitamin D3 receptor (Homo sapiens) (P11473 whole entry, looked up): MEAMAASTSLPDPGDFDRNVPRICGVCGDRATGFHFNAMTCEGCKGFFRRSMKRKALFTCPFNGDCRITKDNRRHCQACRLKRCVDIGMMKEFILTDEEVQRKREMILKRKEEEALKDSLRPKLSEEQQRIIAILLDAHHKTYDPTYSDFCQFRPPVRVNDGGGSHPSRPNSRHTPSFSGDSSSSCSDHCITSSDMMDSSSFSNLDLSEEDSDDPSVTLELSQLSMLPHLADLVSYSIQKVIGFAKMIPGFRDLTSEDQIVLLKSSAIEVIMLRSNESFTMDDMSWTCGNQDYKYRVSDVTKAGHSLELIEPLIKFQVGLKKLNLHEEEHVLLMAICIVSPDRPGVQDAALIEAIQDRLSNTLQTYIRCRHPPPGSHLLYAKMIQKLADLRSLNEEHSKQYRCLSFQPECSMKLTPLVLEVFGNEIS
# In short: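 Reporter cells (HEK293T, VDR-UAS-bla) were seeded in medium with 2% charcoal-stripped serum and incubated 5 h, then compounds in concentration series were added for 16 h at 37 °C. Stimulation was scaled between DMSO basal and 50 nM 1α,25-dihydroxyvitamin D3.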
# [12] = biological target: Peroxisome proliferator-activated receptor alpha (Homo sapiens) (UniProt Q07869); test: qHTS assay for small molecule agonists of the peroxisome proliferator-activated receptor alpha (PPARalpha) signaling pathway (AID 651778); conditions: PathHunter PPARalpha complementation, chemiluminescence, 6 h; hits give high values
# Chain of Peroxisome proliferator-activated receptor alpha (Homo sapiens) (Q07869 whole entry, looked up): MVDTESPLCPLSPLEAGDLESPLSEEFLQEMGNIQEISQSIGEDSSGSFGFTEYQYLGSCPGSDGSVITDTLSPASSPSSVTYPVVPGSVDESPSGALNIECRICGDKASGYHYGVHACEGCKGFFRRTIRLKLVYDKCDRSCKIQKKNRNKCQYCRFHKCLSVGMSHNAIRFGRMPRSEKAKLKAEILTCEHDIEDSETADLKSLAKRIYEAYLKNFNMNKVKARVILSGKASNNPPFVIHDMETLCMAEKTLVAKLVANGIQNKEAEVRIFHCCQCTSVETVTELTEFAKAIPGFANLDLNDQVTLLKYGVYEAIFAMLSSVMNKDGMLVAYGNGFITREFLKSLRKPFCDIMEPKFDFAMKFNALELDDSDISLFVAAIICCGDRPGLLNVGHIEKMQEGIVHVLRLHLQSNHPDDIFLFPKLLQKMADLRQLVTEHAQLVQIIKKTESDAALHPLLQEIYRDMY
# In short: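 Cells plated at 2,000/well and held overnight at 37 C, 5% CO2, then compound added by pin tool for 6 hr; after PathHunter detection reagent and 60 min at room temperature, chemiluminescence from enzyme complementation was read.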
# [13] = biological target: Nuclear receptor ROR-gamma (Homo sapiens) (UniProt P51449); test: qHTS assay for small molecule antagonists of the retinoid-related orphan receptor gamma (ROR-gamma) signaling pathway (AID 651802); conditions: ROR-gamma antagonist cell reporter assay; series mostly up to 92.2 µM; also: nearly all actives have a fitted effect of over 60% in size; also: potency is read from the fitted curve at half-maximal effect
# Chain of Nuclear receptor ROR-gamma (Homo sapiens) (P51449 whole entry, looked up): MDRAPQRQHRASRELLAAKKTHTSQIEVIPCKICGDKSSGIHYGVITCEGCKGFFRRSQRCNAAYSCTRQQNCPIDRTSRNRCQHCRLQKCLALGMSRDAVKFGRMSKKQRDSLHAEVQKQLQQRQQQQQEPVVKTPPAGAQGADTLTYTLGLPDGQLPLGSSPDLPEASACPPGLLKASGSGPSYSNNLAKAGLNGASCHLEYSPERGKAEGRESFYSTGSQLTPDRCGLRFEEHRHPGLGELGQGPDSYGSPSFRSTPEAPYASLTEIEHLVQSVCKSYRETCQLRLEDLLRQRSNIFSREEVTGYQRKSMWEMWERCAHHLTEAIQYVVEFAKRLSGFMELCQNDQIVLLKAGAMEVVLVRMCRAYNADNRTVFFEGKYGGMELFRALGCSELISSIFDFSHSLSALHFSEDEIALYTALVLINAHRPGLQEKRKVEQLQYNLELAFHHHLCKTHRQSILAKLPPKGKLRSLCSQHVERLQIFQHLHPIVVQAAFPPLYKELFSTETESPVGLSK
# In short: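 CHO cells carrying TET-inducible ROR-gamma and an ROR response element–luciferase reporter were exposed to compound, then induced with doxycycline. After 16hr at 37C, luminescence was read; lower signal indicates antagonism.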
# [14] = qHTS assay for small molecule antagonists of the retinoid-related orphan receptor gamma (ROR-gamma) signaling pathway - cell viability counter screen (AID 720652; active = well fitted curve in the direction sought with a large enough effect in the repeat runs; an effect the other way counts as inactive or inconclusive;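 also: compound exposure lasted 16 hr before ATP read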); conditions: RORgamma reporter cell line viability counter screen; series mostly up to 92.2 µM
# In short: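 Counter screen in CHO cells carrying TET-inducible ROR-gamma and an ROR response element-luciferase reporter; cells plated 5 hr, compound pinned, doxycycline added, then 16 hr at 37 C. Viability read as intracellular ATP by CellTiter-Glo luminescence.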
# [15] = qHTS assay for small molecule agonists of the antioxidant response element (ARE) signaling pathway measured by Nrf2-dependant transcriptional activity - cell viability counter screen (AID 720653; active = well fitted curve in the direction sought with a large enough effect in the repeat runs; an effect the other way counts as inactive or inconclusive); conditions: ARE-bla HepG2 viability, CellTiter-Glo ATP luminescence, 16 h; hits give low values
# In short: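 ARE-bla HepG2 cells (2,000/well) rested 5 hrs at 37C/5% CO2, then exposed to compounds in DMSO for 16 hrs. Viability was read in the same wells as intracellular ATP by luminescence, 30 min at room temperature after reagent addition.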
# [16] = qHTS assay for cell viability of the p53RE-bla HCT-116 cell line (AID 743292); conditions: p53RE-bla HCT-116 viability, ATP luminescence, 16 h; series mostly up to 95 µM; also: nearly all actives have a fitted effect of over 55% in size
# In short: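 Readout: CellTiter-Glo luminescence after 30 min RT. Treatment: compounds in DMSO, 16 h, 37 C. Cells: CellSensor p53RE-bla HCT-116, 4,000/well, preincubated 5 h.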
# [17] = biological target: Nuclear receptor subfamily 1 group I member 2 (Rattus norvegicus) (UniProt Q9R1A7); test: qHTS assay for small molecule activators of the rat pregnane X receptor (rPXR) signaling pathway (AID 651751; call rule not given here); conditions: rPXR reporter cells, luciferase (One-Glo), 24 h
# Chain of Nuclear receptor subfamily 1 group I member 2 (Rattus norvegicus) (Q9R1A7 whole entry, looked up): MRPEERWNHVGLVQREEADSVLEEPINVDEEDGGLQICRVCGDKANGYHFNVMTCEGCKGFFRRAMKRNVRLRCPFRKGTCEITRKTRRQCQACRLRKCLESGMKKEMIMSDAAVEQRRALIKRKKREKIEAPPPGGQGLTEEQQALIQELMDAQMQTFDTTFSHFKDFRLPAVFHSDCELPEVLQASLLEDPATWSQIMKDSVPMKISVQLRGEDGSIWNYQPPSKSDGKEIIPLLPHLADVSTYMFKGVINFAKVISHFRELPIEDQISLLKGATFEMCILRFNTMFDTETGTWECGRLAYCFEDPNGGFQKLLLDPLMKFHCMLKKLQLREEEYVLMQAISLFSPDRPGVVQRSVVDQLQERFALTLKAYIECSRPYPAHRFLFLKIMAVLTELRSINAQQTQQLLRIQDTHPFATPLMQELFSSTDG
# [18] = Cell Viability - NIH 3T3 (AID 541); conditions: NIH 3T3 cell viability, qHTS; activity change, negative = cytotoxicity: at 92.2 µM (top of the series); also: nearly all actives have a fitted effect of over 25% in size; also: potency is read from the fitted curve at half-maximal effect
# In short: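 NIH 3T3 mouse embryo fibroblasts (1000 cells/well) were plated in complete medium and treated with compound for 40 hr at 37 °C. Viability was read as intracellular ATP by CellTiter-Glo luminescence; AC50 values came from Hill-equation fits of concentration-response data.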
# [19] = Cell Viability - LYMP1-002 - Assay at 24 hr (AID 993); conditions: LYMP1-002 lymphoblastoid cells viability; series mostly up to 92.2 µM
# In short: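 Human lymphoblastoid LYMP1-002 cells, 2500/well in complete medium, were treated with compounds for 24 h at 37 C; intracellular ATP was read by CellTiter-Glo luminescence. AC50 values came from Hill-equation fits of qHTS concentration-response data.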
# [20] = qHTS assay for small molecule disruptors of the mitochondrial membrane potential - 5 hr assay (AID 651755; calls by dose curve; also: nearly all actives have a fitted effect of over 40% in size); conditions: JC-1-type ratio dye; series mostly up to 92.2 µM
# In short: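 HepG2 cells, attached overnight at 37C, were exposed to compound or DMSO for 5 hr at 37C, 5% CO2. Mito-MPS dye was then added for 30 min, and fluorescence read at 490/535 nm (monomers) and 540/590 nm (aggregates).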
Structure (SMILES),Potency [1],Potency [2],outcome [3],Potency [4],outcome [5],outcome [6],outcome [7],Potency [8],Potency [9],Potency [10],outcome [11],max response [12],Potency [13],Potency [14],max response [15],Potency [16],max response [17],Potency [18],Potency [19],Potency [20]
COP(=S)(OC)SCn1nnc2ccccc2c1=O,> 92 µM,inactive,inactive,inactive,inactive,inactive,inactive,inactive,inactive,inactive,inactive,-5.24% and -2.4%,inactive,inactive,-8.53% and -8.77%,inactive,0.903% and 4.17%,,,
O=C(O)c1cccc(Cl)c1,> 92 µM,inactive,inactive,,,inactive,inactive,inactive,,,inactive,-1.81%,,inactive,-8.47%,inactive,0.516%,inactive,inactive,inactive
N#CC(Cl)(Cl)Cl,,inactive,,,,inactive,inactive,,inactive,inactive,,9.56%,inactive,inactive,1.54%,inactive,3.31%,inactive,inactive,inactive
CN1CSC(=S)N(C)C1,57.6 µM (active),inactive,inactive,,inactive,,,31.6 µM (active),39.8 µM (active),12.6 µM (active),inactive,-4.77% and -6.32%,inactive,,-1.99% and -0.305%,inactive,-10.5% and -8.21%,1.26 µM (active),,inactive
O=[N+]([O-])c1c(Cl)c(Cl)c(Cl)c(Cl)c1Cl,> 92 µM,inactive,inactive,31.6 µM (active),,inactive,,inactive,inactive,inactive,inactive,3.1% and -1.25%,inactive,,-5.67% and 10.2%,inactive,-3.78% and 1.81%,31.6 µM (active),inactive,inactive
CCCCC(CC)COC(=O)c1ccc(C(=O)OCC(CC)CCCC)c(C(=O)OCC(CC)CCCC)c1 (stereo not drawn),,inactive,inactive,inactive,inactive,inactive,,,,,inactive,-3.57%,inactive,inactive,-7.7%,inactive,0.711%,inactive,inactive,
Nc1ccc([N+](=O)[O-])cc1N,,inactive,,inactive,inactive,inactive,inactive,inactive,inactive,inactive,inactive,-9.77% and -2.05%,42.2 µM (active),inactive,0.262% and -5.88%,,-5.6% and -2.56%,,inactive,inactive
CCN(N=O)C(N)=O,,,inactive,inactive,inactive,inactive,inactive,inactive,,inactive,inactive,1.39%,inactive,inactive,1.02%,inactive,,inactive,,inactive
